The subject of assay [1] is XIP peptide (Xip251-270) binding. The assay can be described thus: small-molecule binders of XIP peptide, primary screen, biochemical, small-molecule microarray, fluorescence 635/667 nm, 0.1 µg/mL protein (AID 1182). The following applies: fluorescent protein binding, 635 nm, higher = more signal, called active from +8 up or from −8 down.
The test system of a further assay is XIP peptide (Xip251-270). The assay can be described thus: small-molecule binders of XIP peptide, primary screen, biochemical, small-molecule microarray, fluorescence 635/667 nm, 0.5 µg/mL protein (AID 1183). The following applies: small-molecule microarray binding, fluorescence 635 nm; higher = more signal.
Assay [2] can be described thus: Plasmodium falciparum growth inhibition, primary screen, strain 3D7, DAPI fluorescence, 100 nL (AID 1184).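 Note: parasites grown inside human red blood cells in medium with human serum.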 To be noted: P. falciparum 3D7 growth, 3 d, higher = more signal.
For assay [3], the target named is Homeobox protein Hox-A13 (Mus musculus) (UniProt Q62424). As to the kind of experiment: inhibitors of HoxA13-DNA binding, primary screen, biochemical, fluorescence polarization, labeled oligonucleotide (AID 1185). To be noted: 15 min, higher = more signal, called active from +8 up or from −8 down. (In general: In fluorescence polarisation assays a small probe gives low polarisation when free and higher when bound to something large.)
Chain of Homeobox protein Hox-A13 (Mus musculus) (Q62424 whole entry, looked up): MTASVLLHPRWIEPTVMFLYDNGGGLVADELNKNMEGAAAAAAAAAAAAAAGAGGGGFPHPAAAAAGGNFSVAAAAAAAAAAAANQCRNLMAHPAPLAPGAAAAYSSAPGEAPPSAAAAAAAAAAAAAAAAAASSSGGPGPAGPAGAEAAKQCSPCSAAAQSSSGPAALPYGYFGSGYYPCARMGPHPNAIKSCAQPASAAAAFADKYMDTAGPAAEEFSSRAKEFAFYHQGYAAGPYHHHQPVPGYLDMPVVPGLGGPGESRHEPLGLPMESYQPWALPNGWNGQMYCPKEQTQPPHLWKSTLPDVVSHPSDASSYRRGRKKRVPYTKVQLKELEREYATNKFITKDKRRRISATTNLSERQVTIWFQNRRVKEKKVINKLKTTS

Assay [4] in a line: inhibitors of hydroxyurea-induced Chk1 phosphorylation, primary screen, imaging, HeLa, phospho-Chk1 antibody, percent positive cells (AID 1186). To be noted: hydroxyurea-induced phospho-Chk1 immunofluorescence imaging, higher = more signal.
Assay [5] in a line: inhibitors of hydroxyurea-induced Chk1 phosphorylation, primary screen, imaging, HeLa, phospho-Chk1 nuclear intensity (AID 1187). To be noted: hydroxyurea-induced phospho-Chk1 immunofluorescence imaging, higher = more signal.

Activity calls are given as the source filed them. Unless noted, the rule behind the calls is not given here.

For the molecule `COc1ccc([Si](C)(C)[C@H]2[C@H](CCn3cc([C@H](O)c4ccccc4)nn3)O[C@@]3(C(=O)N(Cc4cccc(N5C(=O)c6cccc7cccc5c67)c4)c4ccccc43)[C@@H]2C)cc1`, the results for the composite z-score (in assay [1]; in the assay with XIP peptide (Xip251-270)) were 0.75 (inactive) and 0.141, respectively. For the same molecule, the z-score was -0.989 in assay [2], -2.01 (inactive) in assay [3], 0.169 (inactive) in assay [4] and -0.656 (inactive) in assay [5].
Regarding `CN1C(=O)[C@@]2(CCS(=O)(=O)c3ccccc3)N=C(c3ccc(OCCCO)cc3)O[C@H]2c2ccccc21`, the values for the composite z-score (in assay [1]; in the assay with XIP peptide (Xip251-270)) were 0.489 (inactive) and 0.182, respectively. Besides, the z-score in assay [2] is -2.07; in assay [3] it was -6.19 (inactive); in assay [4], -0.262 (inactive); in assay [5] it was 0.146 (inactive).
Consider `O=C1O[C@@H](c2ccccc2)[C@@H](c2ccccc2)N2[C@@H](c3ccc(O)cc3)[C@]3(C(=O)Nc4ccc(C#CCCO)cc43)[C@@H](C(=O)NC[C@H](O)c3ccccc3)[C@H]12`, for which the composite z-score in assay [1] is 0.437 (inactive); in the assay on XIP peptide (Xip251-270), 0.478. Moreover, the z-score is -0.656 in assay [2], -5 (inactive) in assay [3], -0.101 (inactive) in assay [4] and -0.46 (inactive) in assay [5].
`COc1ccc([Si](C)(C)[C@H]2[C@H](CCn3cc([C@H](O)c4ccccc4)nn3)O[C@@]3(C(=O)N(Cc4ccc(N5CCOC5=O)cc4)c4ccccc43)[C@@H]2C)cc1`: the composite z-score in assay [1] was -0.47 (inactive); in the assay on XIP peptide (Xip251-270) it was 0.103. The z-score in assay [2] is -2.29; in assay [3], -2.28 (inactive); in assay [4], -0.138 (inactive); in assay [5] it was -0.0848 (inactive).
Consider `CCOC(=O)C1=CC[C@@H](c2ccccc2)N(S(=O)(=O)c2ccc(C)cc2)C1`, for which the composite z-score in assay [1] is -0.4 (inactive); in the assay with XIP peptide (Xip251-270), -0.654. Moreover, the z-score in assay [2] is -0.557; in assay [3] it was -2.76 (inactive); in assay [4], 0.107 (inactive); in assay [5] it was -0.749 (inactive).
Consider `Cc1c(NC(=O)/C(C#N)=C/C=C/c2ccc(N(C)C)cc2)c(=O)n(-c2ccccc2)n1C`, for which the results for the composite z-score (in assay [1]; in the assay with XIP peptide (Xip251-270)) were 1.41 (inactive) and 0.7, respectively. The z-score in assay [2] was -0.46; in assay [3], -13.8 (active); in assay [4] it was 0.348 (inactive); in assay [5], 0.996 (inactive).
Turning to `CCCCC(CC)C(O)C1C=CC2C(=O)N(c3ccccc3)C(=O)C2N1Nc1ccc([N+](=O)[O-])cc1` (configuration not stated), the composite z-score is 0.389 (inactive) in assay [1] and 0.624 with XIP peptide (Xip251-270). The z-score in assay [2] was 0.0352; in assay [3], -3.6 (inactive); in assay [4] it was 0.332 (inactive); in assay [5] it was -0.383 (inactive).
Take `NC(=O)NCC#Cc1ccc2c(c1)[C@]1(C(=O)N2)[C@H](c2ccc(O)cc2)N2[C@H](c3ccccc3)[C@H](c3ccccc3)OC(=O)[C@H]2[C@@H]1C(=O)Nc1nc2ccccc2s1`: the figures for the composite z-score (in assay [1]; in the assay on XIP peptide (Xip251-270)) were 0.541 (inactive) and 0.453, respectively. The z-score is 0.364 in assay [2], 0.608 (inactive) in assay [3], -0.275 (inactive) in assay [4] and 0.0338 (inactive) in assay [5].
For the molecule `CC(=O)n1cc(C(O)C2C=CC3C(=O)N(Cc4ccccc4)C(=O)C3N2n2cnnc2)c2ccccc21` (configuration not stated), the composite z-score is 0.097 (inactive) in assay [1] and 0.008 in the assay with XIP peptide (Xip251-270). The z-score was -0.15 in assay [2], -3.16 (inactive) in assay [3], 1.19 (inactive) in assay [4] and 0.239 (inactive) in assay [5].
On to `C=CCNC(=O)[C@@H]1[C@H]2C(=O)O[C@H](c3ccccc3)[C@H](c3ccccc3)N2[C@H](c2ccc(OCCO)cc2)[C@@]12C(=O)N(C(=O)OCCOC)c1ccc(C#CC3=CCCCC3)cc12`, for which the composite z-score in assay [1] was 0.0094 (inactive); with XIP peptide (Xip251-270) it was 0.659. Moreover, the z-score in assay [2] is -2.19; in assay [3], 0.713 (inactive); in assay [4], 0.201 (inactive); in assay [5], 0.474 (inactive).
Consider `CC(C)C(CO)N1C(=O)[C@]2(C)C3C(=O)OCCC/C=C\[C@H]3OC23C=CCN(c2ccc(Cl)cc2)C(=O)[C@@H]13` (some centres not stated), for which the composite z-score is 0.172 (inactive) in assay [1] and 0.146 in the assay on XIP peptide (Xip251-270). In addition, the z-score was 0.775 in assay [2], -6.76 (inactive) in assay [3], -0.199 (inactive) in assay [4] and -0.181 (inactive) in assay [5].
Turning to `C=C(/C=C/CNS(=O)(=O)c1ccc(C)cc1)[C@H](O)[C@H]1CCCN1S(=O)(=O)c1ccccc1[N+](=O)[O-]`, the composite z-score in assay [1] is -0.121 (inactive); with XIP peptide (Xip251-270) it was 0.729. Moreover, the z-score is -2.04 in assay [2], -5.58 (inactive) in assay [3], -0.0778 (inactive) in assay [4] and 0.181 (inactive) in assay [5].
As to `CN1C2C=C(CCCO)C(C3C(=O)N(C(N)=O)C(=O)C32)C1c1cccs1` (configuration not stated), the figures for the composite z-score (in assay [1]; in the assay with XIP peptide (Xip251-270)) were 0.0931 (inactive) and -0.301, respectively. Also, the z-score in assay [2] is -0.29; in assay [3], -8.5 (active); in assay [4], -0.443 (inactive); in assay [5], 0.133 (inactive).
As to `COCCOC(=O)N1C(=O)[C@@]2(c3cc(C#CC4(O)CCCCCC4)ccc31)[C@H](C(=O)N1CCCCCCC1)[C@H]1C(=O)O[C@H](c3ccccc3)[C@H](c3ccccc3)N1[C@@H]2c1ccc(OCCO)cc1`, the composite z-score was 1.72 (inactive) in assay [1] and 0.838 with XIP peptide (Xip251-270). Besides, the z-score in assay [2] is -2.3; in assay [3] it was -15.8 (active); in assay [4] it was 0.331 (inactive); in assay [5] it was 0.805 (inactive).
As to `C=CC[C@@]12N=C(c3ccc(OCCCO)cc3)O[C@@H]1c1ccccc1N(CCS(=O)(=O)c1ccccc1)C2=O`, the composite z-score is 2.13 (inactive) in assay [1] and 0.767 with XIP peptide (Xip251-270). In addition, the z-score is -2.01 in assay [2], -2.38 (inactive) in assay [3], -0.641 (inactive) in assay [4] and -0.295 (inactive) in assay [5].
For `COc1ccc([Si](C)(C)[C@H]2[C@H](CCn3cc(CCO)nn3)O[C@@]3(C(=O)N(Cc4ccc(N5C(=O)c6cccc7cccc5c67)cc4)c4ccccc43)[C@@H]2C)cc1`, the composite z-score in assay [1] is 0.146 (inactive); in the assay with XIP peptide (Xip251-270), 0.625. For the same molecule, the z-score in assay [2] is -2.28; in assay [3], -3.7 (inactive); in assay [4], -0.771 (inactive); in assay [5], -0.923 (inactive).
On to `COC(=O)[C@@]1(Cc2ccc(F)cc2)[C@H]2c3cc(C(=O)N4CCCC4)n(CCc4c[nH]c5ccc(OC)cc45)c3C[C@H]2CN1C(=O)c1ccccc1`, for which the composite z-score in assay [1] was 0.804 (inactive); with XIP peptide (Xip251-270), 0.727. The z-score was -1.74 in assay [2], -3.53 (inactive) in assay [3], -0.371 (inactive) in assay [4] and -0.199 (inactive) in assay [5].
As to `C=CC[C@@]1(C(=O)N2CCCCC2)N=C(c2ccc(OCCCO)cc2)O[C@@H]1c1ccccc1`, the figures for the composite z-score (in assay [1]; with XIP peptide (Xip251-270)) were 0.0703 (inactive) and 0.735, respectively. In addition, the z-score in assay [2] is -2.09; in assay [3], -5.99 (inactive); in assay [4] it was -0.377 (inactive); in assay [5], -0.146 (inactive).
With `Cc1ccc(S[C@]2(C(=O)NC(C)C)CC(=O)N(Cc3ccccc3C(F)(F)F)[C@@H]2c2ccc(CO)cc2I)cc1`, the composite z-score was 0.136 (inactive) in assay [1] and 0.582 in the assay on XIP peptide (Xip251-270). Further, the z-score in assay [2] was -1.14; in assay [3], -1.9 (inactive); in assay [4] it was 0.0101 (inactive); in assay [5], 0.293 (inactive).
With `CCN(CC)c1ccc(N2CC=CC34O[C@@H]5/C=C\CCC(C)OC(=O)C5[C@H]3C(=O)N(CCO)[C@@H]4C2=O)cc1` (some centres not stated), the composite z-score in assay [1] is 1.27 (inactive); in the assay with XIP peptide (Xip251-270) it was 0.461. Besides, the z-score in assay [2] is -1.23; in assay [3], -5.86 (inactive); in assay [4], 0.695 (inactive); in assay [5] it was 0.21 (inactive).
For `COc1cc2c(cc1OC)CN(C(=O)[C@H]1[C@@H]3C(=O)O[C@@H](c4ccccc4)[C@@H](c4ccccc4)N3[C@@H](c3ccc(OCCO)cc3)[C@]13C(=O)Nc1ccc(C#CCCO)cc13)CC2`, the composite z-score in assay [1] is 0.527 (inactive); in the assay with XIP peptide (Xip251-270), 0.692. Further, the z-score was -2.06 in assay [2], 1.96 (inactive) in assay [3], 0.0312 (inactive) in assay [4] and 0.157 (inactive) in assay [5].
In the case of `C=CC[C@@]1(C(=O)O)N=C(c2ccc(OCCCO)cc2)O[C@@H]1c1ccccc1`, the figures for the composite z-score (in assay [1]; in the assay on XIP peptide (Xip251-270)) were 0.759 (inactive) and 0.994, respectively. The z-score in assay [2] was -0.441; in assay [3] it was -4.13 (inactive); in assay [4] it was -0.106 (inactive); in assay [5] it was -0.0411 (inactive).
